A number with no mark means an inactive call. The rule behind the calls is not given here.
target: Pantothenate synthetase (Mycobacterium tuberculosis (strain ATCC 25618 / H37Rv)) (UniProt P9WIL5); test: Coupled enzyme confirmation of inhibitors against recombinant Mtb PanC (AID 375); details: coupled enzyme assay; at 10 µM, active compounds read high;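 note: 0% = full reaction with vehicle and 100% = no enzyme background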
Sequence (P9WIL5 whole entry, looked up): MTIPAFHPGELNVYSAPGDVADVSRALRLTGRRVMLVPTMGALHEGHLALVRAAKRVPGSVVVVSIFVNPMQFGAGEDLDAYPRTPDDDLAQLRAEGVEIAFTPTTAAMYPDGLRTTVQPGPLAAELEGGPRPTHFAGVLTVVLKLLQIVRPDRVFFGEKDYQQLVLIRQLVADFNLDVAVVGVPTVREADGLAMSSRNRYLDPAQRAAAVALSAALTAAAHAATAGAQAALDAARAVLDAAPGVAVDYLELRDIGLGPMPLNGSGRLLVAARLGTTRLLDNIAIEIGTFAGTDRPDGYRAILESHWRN

SMILES	inhibition
CCOc1ccc(Cc2nn[nH]n2)cc1	1%
CN(c1ccc(OCc2nnc(-c3ccccc3)o2)cc1)S(=O)(=O)c1ccccc1	0%
COc1ccc(-c2nsc(SCC(=O)Nc3cc(C)on3)n2)cc1	0%
O=S(=O)(Nc1nc2ccccc2nc1NCc1ccco1)c1ccc(Cl)cc1	0%
O=C(O)Cc1ccccc1C(=O)O	0%
NS(=O)(=O)c1cc2c(cc1C(F)(F)F)NC(Cc1ccccc1)NS2(=O)=O (stereo not given)	0%
O=C(CC(C(=O)N1CCc2ccccc21)n1ccnc1)NCc1cccnc1 (stereo not given)	0%
COc1ccc(NC(=O)Nc2ccc(N3CCCC3=O)cc2)cc1OC	0%
CCn1c(SCC(=O)Nc2ccc(Cl)cc2)nnc1C1CC1	0%
Cn1c(-n2c(-c3ccco3)nc3ccccc3c2=O)nc2ccccc21	2%
COc1ccc(-c2noc(-c3cc(Cl)ccc3Cl)n2)cc1OC	2%
COc1cc(OC)cc(-c2nc(N)n[nH]2)c1	0%
Cc1oc(-c2ccc(Cl)cc2)cc1-c1nn2c(-c3ccoc3C)nnc2s1	3%
Cc1ccc(-c2ccc(SCC(=O)Nc3nonc3C)nn2)cc1	3%
NC(=O)c1c(NC(=O)Cc2cccs2)sc2c1CCC2	0%
COc1cccc(-c2nc(CSCC(=O)N3CCc4ccccc43)c(C)o2)c1	0%
CCOC(=O)C1CCN(C(=O)CN(Cc2ccccc2)S(C)(=O)=O)CC1	1%
N#Cc1c(N)nc(SCc2ccncc2)c(C#N)c1-c1cccs1	11%
CCCCCOC(=O)C1=C(C)N(C)C(=O)NC1c1cc(Br)c(O)c(OC)c1 (stereo not given)	0%
CSc1cccc(NC(=O)C2CCCN2S(=O)(=O)c2ccc3c(c2)CCC(=O)N3)c1 (stereo not given)	0%

SMILES	inhibition
CCOC(=O)N1CCN(C(=O)c2ccc(CS(=O)(=O)c3ccc(OC)cc3)o2)CC1	1%
Cc1ccc(-n2nc(C(=O)N3CCN(C)CC3)c3c4ccccc4n(C)c3c2=O)cc1	0%
CCN(CCCNS(=O)(=O)c1ccc2c(c1)oc(=O)n2C)c1cccc(C)c1	0%
COC(=O)c1cc(Br)c(=O)n(CCN2CCOCC2)c1	0%
O=c1c2ccccc2[nH]c(=S)n1CCN1CCC(=C(c2ccc(F)cc2)c2ccc(F)cc2)CC1	4%
Cc1cc(NC(=O)CSc2nccn2-c2ccc(Cl)cc2)no1	0%
COC(=O)c1ccccc1NC(=O)C1CC(=O)N(c2ccc(F)cc2)C1 (stereo not given)	20%
O=C(Cn1cccc1)N1CCN(C(c2ccccc2)c2ccccc2)CC1	13%
CC(C)c1nnc(SCC(=O)NCc2ccco2)n1C	0%
C=CCN(CC=C)C(=O)Nc1cc(Cl)ccc1OC	0%
O=S(NCc1ccco1)C12CC3CC(CC(C3)C1)C2 (stereo not given)	0%
O=C1C(c2ccncc2)=C(O)c2ccccc21	0%
COc1ccccc1-n1c(C)nnc1SCC(N)=O	0%
CS(=O)(=O)Nc1ccc(C(=O)NCc2ccco2)cc1	0%
CC1(C)CC(=O)c2cnc(NC(=O)CCc3ccccc3)nc2C1	0%
Cn1c(=O)c2c(nc(SCC(=O)N3CCCc4ccccc43)n2C)n(C)c1=O	1%
O=C(N1CCOCC1)N1CCC(NC(=O)C23CC4CC(CC(C4)C2)C3)CC1	0%
COC(=O)C1=C(C)N(c2ccc(C(=O)OC)cc2)C(=O)C1	0%
CN(C)/C=N/c1ncnc2c1cnn2-c1ccc(C(F)(F)F)cn1	3%
CC(c1nnc(SCC(=O)Nc2sccc2C#N)n1-c1ccc(Cl)cc1)N(C)C (stereo not given)	0%

From PubChem BioAssay
